Measured values from PubChem BioAssay (EPA / NIEHS).
Active and inactive are the calls of the source. How the source made its calls: active means hit-call score of the fitted dose curve at least 0.9, where 1 is the maximum; inactive means score below 0.9.

What was measured:
[1] = ATG_CRE_CIS: Attagene CIS-FACTORIAL HepG2 Assay for human cAMP Responsive Element (CRE) binding protein 3 (AID 2282926); details: HepG2 CRE cis-reporter, Attagene multiplexed mRNA; actives raise or lower the signal
In short: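 Assay format: transient reporter transfection of HepG2, 24 h treatment, total RNA isolation with DNase I step. Reporter abundance read by fluorescence after PCR and capillary separation; DMSO-normalised gain or loss fitting.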

[2] = molecular target: CCAAT/enhancer-binding protein beta (Homo sapiens) (UniProt P17676); experiment: ATG_C_EBP_CIS: Attagene CIS-FACTORIAL HepG2 Assay for human CCAAT/Enhancer Binding Protein (C/EBP) beta (AID 2282927); details: HepG2 Attagene cis-factorial transcription factor reporter; actives raise or lower the signal
In short: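 Following a 24 h incubation with test chemical, transfected HepG2 cells yielded RNA whose reporter transcripts were quantified by RT-PCR and fluorescent capillary electrophoresis, with DMSO serving as baseline for bidirectional fitting.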

[3] = ATG_DR4_LXR_CIS: Attagene CIS-FACTORIAL HepG2 Assay for human Liver X Receptor (LXR), DR4 submotif (AID 2282929); details: HepG2 Attagene DR4 cis-reporter, mRNA transcription; actives raise or lower the signal
In short: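 After transient transfection with multiplexed cis-promoter reporter units, HepG2 cells received test chemicals for 24 h. Reporter mRNA induction, detected by fluorescence after RT-PCR and capillary electrophoresis, was scored relative to DMSO.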

[4] = molecular target: Aryl hydrocarbon receptor (Homo sapiens) (UniProt P35869); experiment: ATG_Ahr_CIS: Attagene CIS-FACTORIAL HepG2 Assay for human Aryl Hydrocarbon Receptor (Ahr) (AID 2282930); details: HepG2 AhR cis-factorial reporter transcription; actives raise or lower the signal
In short: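 Values derive from bidirectional fitting against DMSO negative control. Underlying signal: cis-element reporter mRNA in transiently transfected HepG2, harvested 24 h post-dose and measured by RT-PCR plus capillary electrophoresis.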

[5] = ATG_AP_1_CIS: Attagene CIS-FACTORIAL HepG2 Assay for human Activator Protein 1 (AP-1) (AID 2282931); details: HepG2 Attagene cis-factorial AP-1 reporter mRNA; actives raise or lower the signal
In short: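 After 24 h incubation with test chemical, RNA from transfected HepG2 cells was reverse-transcribed, amplified, fluorescently labelled and digested before capillary electrophoresis. Reporters were driven by cis-regulatory promoters; activity fitted bidirectionally versus DMSO.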

[6] = ATG_AP_2_CIS: Attagene CIS-FACTORIAL HepG2 Assay for human Activator Protein 2 (AP-2) (AID 2282932); details: HepG2 AP-2 cis-reporter, Attagene transcription factor profiling; actives raise or lower the signal
In short: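 Cells (HepG2) transfected with promoter-driven reporter constructs, treated 24 h. Total RNA reverse-transcribed, reporter cDNA PCR-amplified, FAM-labelled by primer extension, digested, resolved by capillary electrophoresis. Activity fitted both directions versus DMSO.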

[7] = ATG_BRE_CIS: Attagene CIS-FACTORIAL HepG2 Assay for human Bone Morphogenetic Protein (BMP) Response Element (BRE) (AID 2282933); details: HepG2 BMP response element reporter, Attagene transcription factor profiling; actives raise or lower the signal
In short: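 A HepG2 multiplex reporter system measured inducible reporter mRNA 24 h post-dosing. Detection: RT-PCR, 6-FAM primer extension, HpaI digestion, capillary electrophoresis. Activity fitted bidirectionally relative to DMSO.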

[8] = molecular target: Transcription factor E2F1 (Homo sapiens) (UniProt Q01094); experiment: ATG_E2F_CIS: Attagene CIS-FACTORIAL HepG2 Assay for human E2F Transcription Factor 1 (AID 2282935); details: HepG2 Attagene cis-reporter, E2F reporter RNA transcripts; actives raise or lower the signal
In short: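 First, HepG2 cells were transfected with reporter transcription units. Next, they were dosed for 24 h. Then RNA was isolated, converted to cDNA, PCR-amplified, FAM-labeled, HpaI-digested and analyzed by capillary electrophoresis.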

[9] = ATG_CMV_CIS: Attagene CIS-FACTORIAL HepG2 Assay for human CMV (Internal Marker) (AID 2282928); details: HepG2 CMV promoter reporter, transcription factor profiling; actives raise or lower the signal;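 further: endpoint acts as a background internal control marker rather than a target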
In short: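 Fluorescence intensity of RT-PCR-derived reporter fragments, resolved by capillary electrophoresis, gives the signal. HepG2 liver cells bearing transfected cis-element reporters were treated 24 h; activity in either direction was fit relative to DMSO-treated controls.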

[10] = molecular target: Retinoic acid receptor alpha (Homo sapiens) (UniProt P10276); experiment: ATG_DR5_RAR_CIS: Attagene CIS-FACTORIAL HepG2 Assay for human Retinoic Acid Receptor Alpha (RARE), DR5 submotif (AID 2282934); details: HepG2 Attagene cis-factorial RARE DR5 reporter, mRNA; actives raise or lower the signal
In short: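 Endpoint fitted in both directions relative to DMSO as negative control. It reflects DR5 cis-element reporter mRNA induction in transiently transfected HepG2 cells, measured 24 h after dosing through RT-PCR and fluorescent capillary electrophoresis.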

Measured: AC50

Chain of CCAAT/enhancer-binding protein beta (Homo sapiens) (P17676 whole entry, looked up): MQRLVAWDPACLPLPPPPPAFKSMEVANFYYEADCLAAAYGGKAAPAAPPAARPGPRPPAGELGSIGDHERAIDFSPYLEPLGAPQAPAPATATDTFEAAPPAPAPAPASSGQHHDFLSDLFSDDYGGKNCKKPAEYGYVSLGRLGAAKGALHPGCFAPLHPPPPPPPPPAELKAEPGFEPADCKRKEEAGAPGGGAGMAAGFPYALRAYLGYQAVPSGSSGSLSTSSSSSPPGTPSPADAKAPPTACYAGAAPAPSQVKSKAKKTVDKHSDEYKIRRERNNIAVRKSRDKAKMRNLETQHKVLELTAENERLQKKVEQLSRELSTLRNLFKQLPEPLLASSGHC
Chain of Transcription factor E2F1 (Homo sapiens) (Q01094 whole entry, looked up): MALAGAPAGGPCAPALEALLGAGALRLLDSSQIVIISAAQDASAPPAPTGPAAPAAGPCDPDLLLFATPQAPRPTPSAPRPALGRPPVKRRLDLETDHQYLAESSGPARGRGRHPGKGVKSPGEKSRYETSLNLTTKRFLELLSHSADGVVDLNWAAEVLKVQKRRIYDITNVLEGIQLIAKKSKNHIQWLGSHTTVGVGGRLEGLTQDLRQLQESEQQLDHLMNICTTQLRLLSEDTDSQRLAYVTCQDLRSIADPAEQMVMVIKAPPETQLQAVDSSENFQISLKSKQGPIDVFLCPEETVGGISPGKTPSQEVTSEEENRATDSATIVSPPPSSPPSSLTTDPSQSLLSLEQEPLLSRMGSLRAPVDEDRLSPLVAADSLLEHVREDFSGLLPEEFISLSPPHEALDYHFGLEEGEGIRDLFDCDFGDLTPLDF
Chain of Retinoic acid receptor alpha (Homo sapiens) (P10276 whole entry, looked up): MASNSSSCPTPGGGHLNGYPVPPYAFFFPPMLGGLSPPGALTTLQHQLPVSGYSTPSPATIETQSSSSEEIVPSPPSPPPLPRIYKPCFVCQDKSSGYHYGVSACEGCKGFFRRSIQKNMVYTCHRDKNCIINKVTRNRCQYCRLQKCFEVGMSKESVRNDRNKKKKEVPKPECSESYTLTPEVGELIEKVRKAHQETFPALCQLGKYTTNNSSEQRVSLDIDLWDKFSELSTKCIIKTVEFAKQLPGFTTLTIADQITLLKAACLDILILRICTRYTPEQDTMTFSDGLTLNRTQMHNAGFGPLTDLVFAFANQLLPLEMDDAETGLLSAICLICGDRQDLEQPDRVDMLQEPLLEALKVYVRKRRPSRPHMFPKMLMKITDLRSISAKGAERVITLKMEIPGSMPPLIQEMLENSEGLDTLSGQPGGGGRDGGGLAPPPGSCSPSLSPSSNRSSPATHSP
Chain of Aryl hydrocarbon receptor (Homo sapiens) (P35869 whole entry, looked up): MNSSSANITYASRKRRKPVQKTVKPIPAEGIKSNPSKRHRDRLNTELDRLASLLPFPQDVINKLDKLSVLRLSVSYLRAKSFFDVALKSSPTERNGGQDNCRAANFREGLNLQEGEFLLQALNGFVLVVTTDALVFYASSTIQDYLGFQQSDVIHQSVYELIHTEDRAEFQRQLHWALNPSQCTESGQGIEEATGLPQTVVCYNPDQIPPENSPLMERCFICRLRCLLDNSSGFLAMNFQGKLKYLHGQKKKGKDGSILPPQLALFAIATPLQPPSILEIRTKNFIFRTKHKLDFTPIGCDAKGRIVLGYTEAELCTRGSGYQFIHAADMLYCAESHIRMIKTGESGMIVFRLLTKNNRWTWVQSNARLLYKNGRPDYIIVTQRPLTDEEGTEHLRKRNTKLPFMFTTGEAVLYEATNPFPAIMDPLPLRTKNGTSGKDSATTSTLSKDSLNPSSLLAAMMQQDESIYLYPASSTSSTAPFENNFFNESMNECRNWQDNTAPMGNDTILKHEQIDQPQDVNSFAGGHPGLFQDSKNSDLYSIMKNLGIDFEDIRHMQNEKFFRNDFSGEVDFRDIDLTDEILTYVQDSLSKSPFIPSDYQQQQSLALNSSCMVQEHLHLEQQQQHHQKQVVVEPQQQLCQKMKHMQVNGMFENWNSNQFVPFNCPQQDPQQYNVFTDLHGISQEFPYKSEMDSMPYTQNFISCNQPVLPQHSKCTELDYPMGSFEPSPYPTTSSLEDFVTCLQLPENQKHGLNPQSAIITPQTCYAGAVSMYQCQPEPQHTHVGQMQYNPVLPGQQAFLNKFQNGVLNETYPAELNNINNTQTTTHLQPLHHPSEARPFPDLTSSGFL

COC(F)(F)C(F)(C(F)(F)F)C(F)(F)F
inactive: [1] | [2] | [3] | [4] | [5] | [6] | [7] | [8]

O=C1C(N(CO)C(=O)NCO)N(CO)C(=O)N1CO (stereo not drawn)
inactive: [1] | [2] | [9] | [3] | [4] | [6] | [7] | [10] | [8]

O=S(=O)(O)c1ccc2cc(O)c(S(=O)(=O)O)cc2c1
inactive: [1] | [2] | [5] | [6] | [7] | [10] | [8]
active: [3] 60.8 µM | [4] 138 µM

C=C[Si](OC(C)=O)(OC(C)=O)OC(C)=O
inactive: [1] | [2] | [3] | [4] | [5] | [6] | [7] | [8]

C=CCOCC(O)CCl (stereo not drawn)
inactive: [1] | [2] | [9] | [3] | [4] | [6] | [7] | [8]

O=C(Nc1ccccc1SSc1ccccc1NC(=O)c1ccccc1)c1ccccc1
inactive: [1] | [2] | [3] | [6] | [7] | [10] | [8]
active: [4] 2.79 µM | [5] 62.4 µM

Cc1cnc(NC(=O)C2=C(O)c3ccccc3S(=O)(=O)N2C)s1
active: [4] 100 µM
inactive: [1] | [2] | [3] | [5] | [6] | [7] | [10]

CC1=CC[C@H]2C[C@@H]1C2(C)C
inactive: [1] | [2] | [9] | [3] | [5] | [6] | [7] | [10] | [8]

COCc1c(C(C)C)nc(C(C)C)c(/C=C/[C@@H](O)C[C@@H](O)CC(=O)O)c1-c1ccc(F)cc1
inactive: [1] | [2] | [9] | [3] | [4] | [7] | [10] | [8]

CC(C)(C)c1n[nH]c(=O)n(N)c1=O
inactive: [1] | [2] | [3] | [4] | [5] | [6] | [7] | [10]

CC(C)=CCC[C@H](C)CCO
inactive: [1] | [2] | [9] | [3] | [4] | [6] | [7] | [8]

Nc1ccc(N=Nc2ccccc2)c(N)n1
active: [3] 48.5 µM | [4] 23.5 µM
inactive: [1] | [2] | [5] | [6] | [7] | [10] | [8]

Cc1cc(C)c(C)cc1C
inactive: [1] | [2] | [9] | [3] | [4] | [7] | [10] | [8]

CC(C)(C)c1ccc(OC(=O)c2ccccc2O)cc1
active: [9] 34.7 µM
inactive: [1] | [2] | [3] | [4] | [6] | [7] | [10] | [8]
